Assay results from PubChem BioAssay (NCATS).
Where “and” joins values, the source holds several entries; their conditions need not be identical. Identical values can stand only once. Inconclusive results are not listed. Calls of active or inactive are those of the source. Unless noted, calls come from the whole dose curve; as a rule, active = well fitted curve in the direction sought with a large enough effect; inconclusive = small, poorly fitted or top-dose-only effect, or another doubt; inactive = no such curve, though single readings can be large; an effect the other way counts as inactive or inconclusive.

Key:
[1] = qHTS assay for environmental chemicals that activate the Aryl hydrocarbon Receptor (AhR) signaling pathway (AID 651777); details: 1A2-DRE human hepatoma cells, luciferase, 24 h; stronger effect = higher value; note: % of control where 0% means no effect; nearly all actives have a fitted effect of over 15% in size
In short: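 Human hepatoma 1A2-DRE cells stably carrying a DRE/CYP1A2 promoter–luciferase reporter, 1,200 cells/well, exposed to compound 24 hr at 37 C. Luciferase read by One-Glo luminescence after 30 min at room temperature; increased signal marks AhR activation.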

[2] = molecular target: Peroxisome proliferator-activated receptor alpha (Homo sapiens) (UniProt Q07869); experiment: qHTS assay for small molecule agonists of the peroxisome proliferator-activated receptor alpha (PPARalpha) signaling pathway (AID 651778); details: PathHunter PPARalpha complementation, chemiluminescence, 6 h; max response: stronger effect = higher value; note: % of control where 0% means no effect
Chain of Peroxisome proliferator-activated receptor alpha (Homo sapiens) (Q07869 whole entry, looked up): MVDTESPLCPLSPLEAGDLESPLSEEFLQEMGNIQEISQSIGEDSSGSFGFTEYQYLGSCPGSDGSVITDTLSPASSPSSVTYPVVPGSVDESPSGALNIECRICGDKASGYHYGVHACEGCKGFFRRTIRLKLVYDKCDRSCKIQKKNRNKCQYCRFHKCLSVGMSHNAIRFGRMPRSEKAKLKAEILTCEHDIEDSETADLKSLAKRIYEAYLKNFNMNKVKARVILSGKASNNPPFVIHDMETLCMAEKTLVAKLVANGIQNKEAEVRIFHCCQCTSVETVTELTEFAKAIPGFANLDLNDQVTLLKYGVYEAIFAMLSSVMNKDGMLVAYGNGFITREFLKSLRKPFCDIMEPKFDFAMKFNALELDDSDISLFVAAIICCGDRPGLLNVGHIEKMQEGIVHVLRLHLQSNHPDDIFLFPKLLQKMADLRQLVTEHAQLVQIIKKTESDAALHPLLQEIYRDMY
In short: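 Chemiluminescence from complemented enzyme reported PPARalpha activation in cells after 6 hr of compound treatment at 37 C. The detection reagent was incubated for 60 min at room temperature, and compounds were scored as agonists.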

[3] = qHTS assay for small molecule agonists of the antioxidant response element (ARE) signaling pathway measured by Nrf2-dependant transcriptional activity (AID 720636; active = well fitted curve in the direction sought with a large enough effect in the repeat runs; an effect the other way counts as inactive or inconclusive; note: % of control where 0% means no effect); details: ARE-luc HepG2, Nrf2 luciferase reporter, 16 h; series mostly up to 92.4 µM
In short: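 ARE-luc HepG2 cells carrying an Nrf2-responsive luciferase reporter, in medium with 1% dialyzed FBS, exposed to compound for 16 hr at 37 C, 5% CO2. Luminescence read 30 min after ONE-Glo addition.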

[4] = qHTS assay for small molecule agonists of the antioxidant response element (ARE) signaling pathway measured by Nrf2-dependant transcriptional activity - cell viability counter screen (AID 720653; active = well fitted curve in the direction sought with a large enough effect in the repeat runs; an effect the other way counts as inactive or inconclusive; note: % is set by controls: 0 for no effect and ±100 for the full control effect); details: ARE-bla HepG2 viability, CellTiter-Glo ATP luminescence, 16 h; stronger effect = lower value
In short: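 Cytotoxicity counter screen: intracellular ATP quantified by CellTiter-Glo luminescence in the same ARE-bla HepG2 plates, after 16 h compound exposure and a 2 h beta-lactamase substrate step.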

[5] = qHTS Assay for Identifying Gametocytocidal Compounds (AID 743244);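 note: % is set by controls: 0 for no effect and ±100 for the full control effect; actives lower the fluorescent signal which means gametocytes are killed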; details: P. falciparum 3D7 stage III-V gametocytes, alamarBlue, 72 h; max response: stronger effect = lower value
In short: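 Compounds are pinned into medium, gametocytes (stage III–V, 3D7, 20,000 cells/well) added, and plates held 72 h at 37 °C in 5% CO2. AlamarBlue follows for 24 h before fluorescence reading.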

[6] = qHTS assay for cell viability of HEK293 cells (AID 743288); details: ATP luminescence (CellTiter-Glo), 18 h, stronger effect = lower value; note: % is set by controls: 0 for no effect and ±100 for the full control effect; nearly all actives have a fitted effect of over 50% in size
In short: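 Quantitative high-throughput screen: compounds were pinned onto parental HEK293 cells (2,000 per well) after a minimum 5 h settling at 37 C, incubated 18 h at 37 C, and intracellular ATP measured by luciferase luminescence.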

[7] = qHTS assay for cell viability of the p53RE-bla HCT-116 cell line (AID 743292); details: p53RE-bla HCT-116 viability, ATP luminescence, 16 h; series mostly up to 95 µM; note: % is set by controls: 0 for no effect and ±100 for the full control effect; nearly all actives have a fitted effect of over 55% in size
In short: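 CellSensor p53RE-bla HCT-116 cells (4,000/well) pre-incubated 5 h at 37 C, then exposed to compounds in DMSO for 16 h at 37 C. Viability read as ATP content by CellTiter-Glo luminescence after 30 min at room temperature.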

[8] = qHTS for small molecule inhibitors of Yes1 kinase: Counter Assay (AID 686950); details: series mostly up to 76.9 µM;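 note: no kinase present so only ADP-Glo detection of a fixed ADP amount is tested; luminescence from ADP-Glo reporting ADP in a fixed ATP and ADP mixture; 0% = DMSO wells with ATP plus ADP and -100% = ATP-only wells without ADP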
In short: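 ADP-Glo luminescence read after a 60 min room-temperature incubation of compound with an ATP/ADP mix (0.08 mM/0.02 mM) and no kinase, following a 20 min compound preincubation. Signal scaled between ATP+ADP (max) and 0.1 mM ATP-only (min) wells; Tris pH 7.5, Mg2+, DTT.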

[9] = molecular target: Arylsulfatase A (Homo sapiens) (UniProt P15289); experiment: qHTS screen for enhancers of Arylsulfatase A (ASA1): LOPAC Validation Assay (AID 720538); details: ASA enzyme activity, LOPAC qHTS enhancer assay; series mostly up to 57.5 µM; note: 0% is about no effect
Chain of Arylsulfatase A (Homo sapiens) (P15289 whole entry, looked up): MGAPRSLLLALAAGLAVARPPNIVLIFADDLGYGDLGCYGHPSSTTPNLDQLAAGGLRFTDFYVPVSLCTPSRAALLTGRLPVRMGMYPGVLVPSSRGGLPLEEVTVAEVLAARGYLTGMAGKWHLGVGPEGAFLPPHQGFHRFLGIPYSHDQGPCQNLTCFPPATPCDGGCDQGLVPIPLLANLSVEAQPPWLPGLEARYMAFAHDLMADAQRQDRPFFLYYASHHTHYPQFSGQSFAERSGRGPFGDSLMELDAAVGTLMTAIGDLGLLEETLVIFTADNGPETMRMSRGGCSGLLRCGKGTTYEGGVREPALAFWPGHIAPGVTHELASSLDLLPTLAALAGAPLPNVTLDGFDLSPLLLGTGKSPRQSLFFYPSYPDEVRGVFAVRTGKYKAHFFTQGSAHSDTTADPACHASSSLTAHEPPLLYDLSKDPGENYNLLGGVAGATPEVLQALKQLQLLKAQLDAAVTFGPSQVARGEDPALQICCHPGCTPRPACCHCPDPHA
In short: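 First, ASA-I179S fibroblasts from an MLD patient adhered for 6 hrs. Next, compounds were added for 48h. Then pNCS substrate (0.5mM final) with lysis buffer reacted 14h at room temperature before NaOH stop and fluorescence measurement.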

[10] = qHTS for compounds that reverse cellular toxicity of Amyloid beta (A-beta) peptide in yeast: LOPAC Validation Assay (AID 720559); details: yeast expressing A-beta; series mostly up to 46.1 µM;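 note: plate controls were DMSO for no effect and equimolar ferric chloride plus clioquinol rescue for full effect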
In short: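 Activity is expressed relative to DMSO and an equimolar ferric chloride/clioquinol mix. Compounds were pinned into medium with A-beta-expressing yeast, grown 48 hr at 30 C, then read by absorbance at 600 nm.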

[11] = qHTS for Activators of Parkin Expression: LOPAC Validation Assay (NLuc Reporter) (AID 720572); details: Parkin promoter NanoLuc reporter cells, luminescence, percent of positive control, DMSO as zero; series mostly up to 46.1 µM
In short: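 Compound effects on Parkin promoter activity were measured as NanoLuc luminescence after 24 h at 37 C. The neuronal reporter line also carried FLuc, which was read first. LOPAC compounds were tested at 7 concentrations, with normalization to DMSO (0%) and positive control (100%).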

[12] = molecular target: T1, Hexokinase-4 (Homo sapiens) + Glucokinase regulatory protein (Homo sapiens) (UniProt P35557+Q14397); experiment: qHTS assay for inhibitors of recombinant human GCK-GKRP interaction: ADP-Glo assay (AID 743206); details: ADP-Glo luminescence, 60 min, 0% = vehicle-only wells with enzyme present; series mostly up to 76.9 µM;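 note: plate controls were DMSO plus enzyme for no effect and no enzyme for full effect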
T1 sequence (P35557 whole entry, looked up): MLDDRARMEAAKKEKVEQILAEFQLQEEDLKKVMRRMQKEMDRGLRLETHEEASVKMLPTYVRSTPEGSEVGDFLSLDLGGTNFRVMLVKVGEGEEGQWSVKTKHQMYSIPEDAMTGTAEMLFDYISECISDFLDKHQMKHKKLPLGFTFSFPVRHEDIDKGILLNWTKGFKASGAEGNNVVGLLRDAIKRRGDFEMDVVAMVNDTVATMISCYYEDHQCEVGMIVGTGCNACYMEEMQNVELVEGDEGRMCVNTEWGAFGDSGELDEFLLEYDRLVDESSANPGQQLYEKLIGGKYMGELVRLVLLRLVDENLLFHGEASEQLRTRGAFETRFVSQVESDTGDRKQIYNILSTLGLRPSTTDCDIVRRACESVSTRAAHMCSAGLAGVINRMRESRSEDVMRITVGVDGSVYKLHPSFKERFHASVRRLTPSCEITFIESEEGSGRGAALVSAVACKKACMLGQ
T1 sequence (Q14397 whole entry, looked up): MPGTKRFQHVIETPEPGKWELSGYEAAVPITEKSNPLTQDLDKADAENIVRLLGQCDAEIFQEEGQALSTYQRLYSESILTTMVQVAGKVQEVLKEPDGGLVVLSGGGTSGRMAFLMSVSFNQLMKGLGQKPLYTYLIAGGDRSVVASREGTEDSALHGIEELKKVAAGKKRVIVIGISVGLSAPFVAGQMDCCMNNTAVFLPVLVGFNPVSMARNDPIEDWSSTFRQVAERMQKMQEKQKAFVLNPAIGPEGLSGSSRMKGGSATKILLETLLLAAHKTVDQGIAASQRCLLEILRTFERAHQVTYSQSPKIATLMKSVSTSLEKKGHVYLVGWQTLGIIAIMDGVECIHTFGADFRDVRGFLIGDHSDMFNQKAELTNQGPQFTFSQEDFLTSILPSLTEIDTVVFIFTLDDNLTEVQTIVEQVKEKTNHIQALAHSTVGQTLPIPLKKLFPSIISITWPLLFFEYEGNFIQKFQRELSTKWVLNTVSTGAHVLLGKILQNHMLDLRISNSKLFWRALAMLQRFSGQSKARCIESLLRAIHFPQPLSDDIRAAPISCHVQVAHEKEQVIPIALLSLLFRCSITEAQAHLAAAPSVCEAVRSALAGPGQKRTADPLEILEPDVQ
In short: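 Pin-transferred compounds meet a 15 nM GST-GCK/15 nM FLAG-GKRP/2 uM S6P mix (dispense concentrations). ATP is then added to 0.4 mM final with 5 mM glucose, and the reaction runs 60 min at room temperature. ADP is quantified luminescently.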

[13] = molecular target: T1, Hexokinase-4 (Homo sapiens) + Glucokinase regulatory protein (Homo sapiens); experiment: qHTS assay for inhibitors of recombinant human GCK-GKRP interaction: HTRF assay (AID 743207); details: recombinant GCK-GKRP HTRF binding, 60 min, with sorbitol-6-phosphate; series mostly up to 57.5 µM;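 note: 0% = DMSO with GCK present and -100% = DMSO wells lacking GCK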
In short: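 Steps: dispense GCK–GKRP complex (5 nM each, GST- and FLAG-tagged) with 2 uM S6P; pin in compounds; add XL665/Eu-cryptate-labelled antibodies; incubate 60 min at room temperature; read time-resolved FRET at 665 and 615 nm.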

CC1(C)C(C=C(Cl)Cl)C1C(=O)OCc1cccc(Oc2ccccc2)c1 (stereo not drawn)
inactive: activation [1] -0.92% and -0.145% and 0.247% | max response [2] -0.904% [middle of 4 runs] | outcome [3] | max response [4] -3.1% [middle of 4 runs] | max response [5] -8.09% | max response [6] -9.26% [middle of 4 runs] | outcome [7]

CCOc1cc2ncc(C#N)c(Nc3ccc(OCc4ccccn4)c(Cl)c3)c2cc1NC(=O)/C=C/CN(C)C
inactive: outcome [8]

CN1Cc2c(N)cccc2C(c2ccccc2)C1 (stereo not drawn)
inactive: outcome [9] | outcome [10] | outcome [11] | outcome [12] | outcome [13]
